Reference: PubChem BioAssay (EPA / NIEHS)
Active and inactive are the calls of the source. Rule for the calls: active = hit-call score of the fitted dose curve at least 0.9, where 1 is the maximum; inactive = score below 0.9.

Key:
[1] = read-out: catalase (CAT), CAT (gene 847); assay: LTEA_HepaRG_CAT: Life Technologies and Expression Analysis (LTEA) Assay for catalase (CAT) using HepaRG (AID 2283452); details: mRNA level, 48 h; actives raise or lower the signal;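 for AC50: TaqMan qRT-PCR signal normalized to ACTB GAPDH and POLR2A housekeeping genes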
Outline: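 Differentiated HepaRG cells in serum-free induction medium were dosed 48 h in duplicate, eight half-log concentrations from 100 uM in 0.5% DMSO. Transcript measured by TaqMan qRT-PCR, normalised to ACTB/GAPDH/POLR2A, fitted bidirectionally against DMSO.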

[2] = read-out: flavin-containing dimethylaniline monooxygenases 3 (FMO3), FMO3 (gene 2328); assay: LTEA_HepaRG_FMO3: Life Technologies and Expression Analysis (LTEA) Assay for flavin-containing dimethylaniline monooxygenases 3 (FMO3) using HepaRG (AID 2283453); details: mRNA level, 48 h; actives raise or lower the signal;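 for AC50: FMO3 transcript by TaqMan qRT-PCR normalized to ACTB GAPDH and POLR2A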
Outline: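 Eight-point concentration-response in serum-free HepaRG cultures (top 100 uM, 0.5% DMSO, 48 h). Read-out: FMO3 mRNA level normalized to three endogenous control genes, fitted bidirectionally versus vehicle.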

[3] = read-out: Cytochrome P450 (CYP1A1), CYP1A1 (gene 1543); assay: LTEA_HepaRG_CYP1A1: Life Technologies and Expression Analysis (LTEA) Assay for Cytochrome P450 (CYP1A1) using HepaRG (AID 2283454); details: mRNA level, 48 h; actives raise or lower the signal
Outline: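 Induction of CYP1A1 mRNA in a human hepatic cell line was measured 48 h after dosing, with 1 mM phenobarbital as induction positive control and 0.5% DMSO vehicle as baseline for bidirectional curve fitting.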

[4] = read-out: CFLAR gene, CFLAR (gene 8837); assay: LTEA_HepaRG_CFLAR: Life Technologies and Expression Analysis (LTEA) Assay for CFLAR gene using HepaRG (AID 2283455); details: mRNA level, 48 h; actives raise or lower the signal
Outline: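 Gain- or loss-of-signal changes in CFLAR transcript were fitted bidirectionally relative to 0.5% DMSO. Cells (HepaRG, duplicate wells) were dosed for 48 h across eight half-log concentrations topping at 100 uM; quantitation by TaqMan qRT-PCR.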

[5] = read-out: Forkhead box O1 (FOXO1), FOXO1 (gene 2308); assay: LTEA_HepaRG_FOXO1: Life Technologies and Expression Analysis (LTEA) Assay for Forkhead box O1 (FOXO1) using HepaRG (AID 2283456); details: mRNA level, 48 h; actives raise or lower the signal
Outline: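 Using one lot of HepaRG hepatic cells kept in 0.5% DMSO, the team applied test chemicals in duplicate, half-log dilutions from 100 uM, for 48 h. Expression, normalised to ACTB/GAPDH/POLR2A, was compared with vehicle in either direction.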

[6] = read-out: growth arrest and DNA damage 45 (GADD45A), GADD45A (gene 1647); assay: LTEA_HepaRG_GADD45A: Life Technologies and Expression Analysis (LTEA) Assay for growth arrest and DNA damage 45 (GADD45A) using HepaRG (AID 2283458); details: mRNA level, 48 h; actives raise or lower the signal
Outline: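 HepaRG, 48 h exposure, 8 conc. (top 100 uM, half-log steps), 0.5% DMSO vehicle, duplicates. Read-out: qRT-PCR mRNA level, housekeeping-normalized (ACTB/GAPDH/POLR2A). Curves fit bidirectionally vs DMSO baseline.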

[7] = read-out: Forkhead box O3 (FOXO3), FOXO3 (gene 2309); assay: LTEA_HepaRG_FOXO3: Life Technologies and Expression Analysis (LTEA) Assay for Forkhead box O3 (FOXO3) using HepaRG (AID 2283459); details: mRNA level, 48 h; actives raise or lower the signal
Outline: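 Gene-expression endpoint: FOXO3 transcript level by qRT-PCR in HepaRG cultures treated 48 h with chemicals up to 100 uM (half-log, 0.5% DMSO vehicle).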

[8] = read-out: ABC Transporter (ABCB1), ABCB1 (gene 5243); assay: LTEA_HepaRG_ABCB1: Life Technologies and Expression Analysis (LTEA) Assay for ABC Transporter (ABCB1) using HepaRG (AID 2283460); details: mRNA level, 48 h; actives raise or lower the signal
Outline: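 Human liver HepaRG line treated 48 h with up to 100 uM compound (eight half-log points, 0.5% DMSO); ABCB1 mRNA change fitted bidirectionally against DMSO controls.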

[9] = read-out: growth arrest and DNA damage 45 (GADD45B), GADD45B (gene 4616); assay: LTEA_HepaRG_GADD45B: Life Technologies and Expression Analysis (LTEA) Assay for growth arrest and DNA damage 45 (GADD45B) using HepaRG (AID 2283461); details: mRNA level, 48 h; actives raise or lower the signal
Outline: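 Values are bidirectional concentration-response fits against 0.5% DMSO controls. Underlying data: qRT-PCR mRNA levels in human HepaRG liver cells treated 48 h in serum-free induction medium, eight concentrations topping at 100 uM.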

[10] = read-out: ABC Transporter (ABCC3), ABCC3 (gene 8714); assay: LTEA_HepaRG_ABCC3: Life Technologies and Expression Analysis (LTEA) Assay for ABC Transporter (ABCC3) using HepaRG (AID 2283462); details: mRNA level, 48 h; actives raise or lower the signal
Outline: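 Differentiated HepaRG liver cells receive test chemicals at eight concentrations (max 100 uM) for 48 h. Expression of ABCC3 is quantified by qRT-PCR against ACTB, GAPDH and POLR2A, and activity is fitted in both directions against the DMSO control.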

[11] = read-out: ABC Transporter (ABCB11), ABCB11 (gene 8647); assay: LTEA_HepaRG_ABCB11: Life Technologies and Expression Analysis (LTEA) Assay for ABC Transporter (ABCB11) using HepaRG (AID 2283463); details: mRNA level, 48 h; actives raise or lower the signal
Outline: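 Using HepaRG cultures held in 0.5% DMSO, chemicals were tested at half-log dilutions from 100 uM for 48 h. Induction or suppression of ABCB11 mRNA, normalized to ACTB, GAPDH and POLR2A, was fitted bidirectionally against vehicle.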

[12] = read-out: ABC Transporter (ABCC2), ABCC2 (gene 1244); assay: LTEA_HepaRG_ABCC2: Life Technologies and Expression Analysis (LTEA) Assay for ABC Transporter (ABCC2) using HepaRG (AID 2283464); details: mRNA level, 48 h; actives raise or lower the signal
Outline: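 Gene expression of ABCC2 was determined by qRT-PCR in HepaRG cells exposed 48 h to chemicals (highest 100 uM, half-log dilutions). Activity was fitted in both directions relative to 0.5% DMSO vehicle.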

[13] = read-out: Broad substrate specificity ATP-binding cassette transporter ABCG2 (Homo sapiens) (UniProt Q9UNQ0); assay: LTEA_HepaRG_ABCG2: Life Technologies and Expression Analysis (LTEA) Assay for ABC Transporter (ABCG2) using HepaRG (AID 2283465); details: mRNA level, 48 h; actives raise or lower the signal
Outline: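 Gene expression of ABCG2 in HepaRG liver cells is quantified by qRT-PCR following 48 h exposure across an eight-point series topping at 100 uM. Values come from bidirectional fitting relative to DMSO vehicle.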

[14] = read-out: ATP-citrate lyase (ACLY), ACLY (gene 47); assay: LTEA_HepaRG_ACLY: Life Technologies and Expression Analysis (LTEA) Assay for ATP-citrate lyase (ACLY) using HepaRG (AID 2283466); details: mRNA level, 48 h; actives raise or lower the signal
Outline: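 ACLY expression changes in human HepaRG liver cells are quantified by qRT-PCR after 48 h exposure to test chemicals (maximum 100 uM, half-log steps). Values are fitted in both directions relative to 0.5% DMSO vehicle.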

[15] = read-out: Peroxisomal acyl-coenzyme A oxidase 1 (ACOX1) gene, ACOX1 (gene 51); assay: LTEA_HepaRG_ACOX1: Life Technologies and Expression Analysis (LTEA) Assay for Peroxisomal acyl-coenzyme A oxidase 1 (ACOX1) gene using HepaRG (AID 2283467); details: mRNA level, 48 h; actives raise or lower the signal
Outline: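 Human HepaRG hepatic cultures, 48 h treatment with test chemicals up to 100 uM. ACOX1 expression read by qRT-PCR relative to 0.5% DMSO vehicle.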

[16] = read-out: Alkaline Phosphatase, Placental (ALPP) gene, ALPP (gene 250); assay: LTEA_HepaRG_ALPP: Life Technologies and Expression Analysis (LTEA) Assay for Alkaline Phosphatase, Placental (ALPP) gene using HepaRG (AID 2283468); details: mRNA level, 48 h; actives raise or lower the signal
Outline: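 Expression of ALPP was quantified by qRT-PCR against three housekeeping genes in human HepaRG cultures treated for 48 h with an eight-point concentration series up to 100 uM. Activity in either direction was fitted relative to 0.5% DMSO.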

[17] = read-out: Bcl-2 (BAD) gene, BAD (gene 572); assay: LTEA_HepaRG_BAD: Life Technologies and Expression Analysis (LTEA) Assay for Bcl-2 (BAD) gene using HepaRG (AID 2283469); details: mRNA level, 48 h; actives raise or lower the signal
Outline: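 Activity values reflect up- or down-regulation of BAD mRNA in human HepaRG hepatic cells treated 48 h in serum-free medium, with eight-point half-log dosing capped at 100 uM and 0.5% DMSO vehicle.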

[18] = read-out: Bcl-2 (BAX) gene, BAX (gene 581); assay: LTEA_HepaRG_BAX: Life Technologies and Expression Analysis (LTEA) Assay for Bcl-2 (BAX) gene using HepaRG (AID 2283470); details: mRNA level, 48 h; actives raise or lower the signal
Outline: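 qRT-PCR read-out of BAX mRNA, normalized to three housekeeping genes, after 48 h chemical exposure of human HepaRG cells in serum-free induction medium; eight-point half-log series, top 100 uM, 0.5% DMSO vehicle; bidirectional fit versus DMSO.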

[19] = read-out: adenosine kinase (ADK) gene, ADK (gene 132); assay: LTEA_HepaRG_ADK: Life Technologies and Expression Analysis (LTEA) Assay for adenosine kinase (ADK) gene using HepaRG (AID 2283471); details: mRNA level, 48 h; actives raise or lower the signal
Outline: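 HepaRG (human liver), 48 h chemical exposure, 8-pt half-log series, top 100 uM, 0.5% DMSO vehicle. Readout: ADK mRNA by qRT-PCR vs housekeeping genes; bidirectional curve fit relative to DMSO baseline.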

[20] = CEETOX_H295R_TESTO: CeeTox H295R High-throughput Steroidogenesis Assay for Testosterone (TESTO) (AID 2283457); details: actives raise or lower the signal;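 note: cells exposed to chemicals for 48 h before medium collection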
Outline: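 Testosterone synthesis is assessed in human adrenocortical H295R cells after 48 h of chemical exposure, using HPLC-MS/MS of extracted medium. Activity is fitted in both directions against DMSO control.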

Measured: AC50

Chain of Broad substrate specificity ATP-binding cassette transporter ABCG2 (Homo sapiens) (Q9UNQ0 whole entry, looked up): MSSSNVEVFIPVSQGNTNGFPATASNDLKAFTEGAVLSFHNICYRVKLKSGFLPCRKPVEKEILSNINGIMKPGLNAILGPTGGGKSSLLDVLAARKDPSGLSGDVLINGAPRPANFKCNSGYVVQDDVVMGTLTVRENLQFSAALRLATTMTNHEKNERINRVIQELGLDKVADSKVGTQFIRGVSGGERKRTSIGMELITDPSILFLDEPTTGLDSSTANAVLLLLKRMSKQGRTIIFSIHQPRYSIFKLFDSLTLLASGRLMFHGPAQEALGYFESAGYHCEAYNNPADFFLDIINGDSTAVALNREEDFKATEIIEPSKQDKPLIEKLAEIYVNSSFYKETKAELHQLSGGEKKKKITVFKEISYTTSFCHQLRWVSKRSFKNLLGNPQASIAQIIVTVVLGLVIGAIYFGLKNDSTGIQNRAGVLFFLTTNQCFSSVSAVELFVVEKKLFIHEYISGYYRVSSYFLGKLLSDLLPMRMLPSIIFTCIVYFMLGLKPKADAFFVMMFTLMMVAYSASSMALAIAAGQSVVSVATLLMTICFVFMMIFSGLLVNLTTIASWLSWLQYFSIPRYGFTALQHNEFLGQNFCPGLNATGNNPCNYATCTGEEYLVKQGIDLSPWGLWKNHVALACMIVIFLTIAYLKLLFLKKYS

CC(C)(C)c1cc(/C=C2\SC(N)=NC2=O)cc(C(C)(C)C)c1O
active: [1] 16.5 µM | [2] 23.9 µM | [4] 27.5 µM | [9] 35.5 µM | [10] 50 µM | [11] 24.6 µM | [12] 27.6 µM | [14] 82 µM | [15] 26.1 µM | [19] 23.5 µM
inactive: [3] | [5] | [6] | [7] | [8] | [13] | [16] | [17] | [18]

OC12N=C(c3ccccc3)SC1Cc1cc(Cl)ccc12 (centres undefined)
inactive: [5] | [6] | [12] | [17] | [18] | [19]
active: [1] 16.6 µM | [2] 15.7 µM | [3] 1.21 µM | [4] 5 µM | [7] 4.85 µM | [8] 17 µM | [9] 3.34 µM | [10] 21 µM | [11] 16.7 µM | [13] 16.7 µM | [14] 0.377 µM | [15] 21.1 µM | [16] 35.7 µM

O=C(O)c1ccccc1-n1cc(C(=O)O)c(=O)c2cc(Nc3c(F)cc(F)cc3Cl)c(Cl)cc21
inactive: [1] | [2] | [4] | [5] | [7] | [9] | [10] | [11] | [13] | [14] | [15] | [17] | [18] | [19]
active: [3] 20.5 µM | [6] 0.00848 µM | [8] 15.5 µM | [12] 10.6 µM | [16] 0.0892 µM

CC(C)(C)c1csc(-c2cc3cc(OCc4ccccc4CC(=O)O)ccc3o2)n1
active: [1] 28.3 µM | [2] 73.5 µM | [3] 12.2 µM | [4] 73.5 µM | [5] 81.3 µM | [8] 79 µM | [9] 42.6 µM | [11] 15.8 µM | [12] 93.8 µM | [13] 15.8 µM | [14] 87.4 µM | [15] 72.1 µM | [16] 24.4 µM | [19] 73.1 µM
inactive: [6] | [7] | [10] | [17] | [18]

CC(O)CC(C)(C)O (centres undefined)
inactive: [1] | [2] | [3] | [4] | [5] | [6] | [7] | [8] | [9] | [10] | [11] | [12] | [13] | [14] | [15] | [16] | [17] | [18] | [19]

Oc1ccc2ccccc2c1
active: [3] 66.8 µM | [20] 82.4 µM
inactive: [1] | [2] | [4] | [5] | [6] | [7] | [8] | [10] | [11] | [12] | [13] | [14] | [15] | [16] | [17] | [18] | [19]
